Reference: the supplement of paper PMC11732987, “Enantioselective OTUD7B fragment discovery through chemoproteomics screening and high-throughput optimisation” (Communications Chemistry, 2025)

Columns and labels:
Experiment in all cases: log2 ratio of Biotin-Ahx-Ub-VS probe labelling (fragment/DMSO); higher = less target engagement (more negative = stronger competition), active = hit call of the paper (q ≤ 0.05, log2 ratio ≤ -1)
Conditions in all cases: compound concentration: 200 uM; treatment time: 3 h
USP42 = molecular target: T1, USP42 (UniProt Q9H9J4)
T1 sequence (whole entry): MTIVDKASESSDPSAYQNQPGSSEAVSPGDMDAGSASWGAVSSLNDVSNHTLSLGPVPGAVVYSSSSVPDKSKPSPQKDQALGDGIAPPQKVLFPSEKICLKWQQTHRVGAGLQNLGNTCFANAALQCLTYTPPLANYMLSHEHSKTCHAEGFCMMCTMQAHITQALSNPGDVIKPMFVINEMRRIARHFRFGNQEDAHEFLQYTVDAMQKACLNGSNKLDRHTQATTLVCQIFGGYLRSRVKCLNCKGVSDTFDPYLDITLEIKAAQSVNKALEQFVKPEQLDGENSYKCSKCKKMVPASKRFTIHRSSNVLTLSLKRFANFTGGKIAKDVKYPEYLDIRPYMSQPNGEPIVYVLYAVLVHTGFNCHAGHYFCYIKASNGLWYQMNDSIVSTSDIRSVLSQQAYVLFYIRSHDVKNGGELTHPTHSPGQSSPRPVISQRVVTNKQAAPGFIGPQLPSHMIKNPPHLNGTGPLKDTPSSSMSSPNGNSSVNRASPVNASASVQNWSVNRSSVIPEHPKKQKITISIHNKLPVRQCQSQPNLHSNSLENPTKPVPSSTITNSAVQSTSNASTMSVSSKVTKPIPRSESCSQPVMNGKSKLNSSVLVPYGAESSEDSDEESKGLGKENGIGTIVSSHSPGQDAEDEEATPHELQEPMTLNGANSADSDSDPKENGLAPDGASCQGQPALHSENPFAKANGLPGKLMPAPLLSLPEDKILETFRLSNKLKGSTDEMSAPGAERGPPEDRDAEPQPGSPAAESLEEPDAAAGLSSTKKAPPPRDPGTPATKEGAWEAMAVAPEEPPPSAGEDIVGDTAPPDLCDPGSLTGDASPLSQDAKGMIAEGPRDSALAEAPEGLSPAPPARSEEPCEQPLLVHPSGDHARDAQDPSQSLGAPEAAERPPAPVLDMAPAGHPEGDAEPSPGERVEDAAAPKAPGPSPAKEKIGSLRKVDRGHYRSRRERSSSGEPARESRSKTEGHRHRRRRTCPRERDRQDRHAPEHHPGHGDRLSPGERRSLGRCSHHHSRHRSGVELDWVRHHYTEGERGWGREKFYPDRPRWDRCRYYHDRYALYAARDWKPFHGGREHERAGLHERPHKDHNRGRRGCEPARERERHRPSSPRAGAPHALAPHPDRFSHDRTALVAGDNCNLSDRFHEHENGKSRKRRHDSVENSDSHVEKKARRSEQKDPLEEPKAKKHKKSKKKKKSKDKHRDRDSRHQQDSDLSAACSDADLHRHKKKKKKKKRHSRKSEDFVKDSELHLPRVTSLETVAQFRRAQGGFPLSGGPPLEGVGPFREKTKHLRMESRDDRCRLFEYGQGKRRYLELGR
Method in brief: (§1)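 HEK293T lysate (495 µg per sample, in Tris/CHAPS/IGEPAL buffer with protease inhibitors) was exposed in triplicate for 3 h to fragment at 200 µM or to vehicle, then to Biotin-Ahx-Ub-VS at 0.5 µM final for 1 h. Labelled DUBs were enriched on NeutrAvidin, digested with LysC and trypsin, and analysed by diaPASEF LC-MS/MS. Spectronaut label-free quantities were normalised to the global median, and values are average log2 ratios of fragment over vehicle from an unpaired t-test. Only proteins with ≥2 unique peptides were used.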

USP46 = USP46 (UniProt P62068)
USP46, sequence (P62068 whole entry): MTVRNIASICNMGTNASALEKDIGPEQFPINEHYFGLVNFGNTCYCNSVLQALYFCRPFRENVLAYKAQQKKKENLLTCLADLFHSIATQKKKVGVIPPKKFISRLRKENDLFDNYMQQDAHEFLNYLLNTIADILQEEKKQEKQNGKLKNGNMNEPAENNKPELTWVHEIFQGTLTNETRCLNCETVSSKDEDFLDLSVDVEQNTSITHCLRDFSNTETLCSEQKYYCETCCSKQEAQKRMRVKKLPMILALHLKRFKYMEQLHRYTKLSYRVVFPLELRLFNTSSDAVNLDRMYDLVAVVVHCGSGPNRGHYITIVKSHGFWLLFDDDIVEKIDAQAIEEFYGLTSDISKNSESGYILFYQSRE
Method in brief: as §1

USP47 = molecular target: T2, USP47 (UniProt Q96K76)
T2 sequence (whole entry): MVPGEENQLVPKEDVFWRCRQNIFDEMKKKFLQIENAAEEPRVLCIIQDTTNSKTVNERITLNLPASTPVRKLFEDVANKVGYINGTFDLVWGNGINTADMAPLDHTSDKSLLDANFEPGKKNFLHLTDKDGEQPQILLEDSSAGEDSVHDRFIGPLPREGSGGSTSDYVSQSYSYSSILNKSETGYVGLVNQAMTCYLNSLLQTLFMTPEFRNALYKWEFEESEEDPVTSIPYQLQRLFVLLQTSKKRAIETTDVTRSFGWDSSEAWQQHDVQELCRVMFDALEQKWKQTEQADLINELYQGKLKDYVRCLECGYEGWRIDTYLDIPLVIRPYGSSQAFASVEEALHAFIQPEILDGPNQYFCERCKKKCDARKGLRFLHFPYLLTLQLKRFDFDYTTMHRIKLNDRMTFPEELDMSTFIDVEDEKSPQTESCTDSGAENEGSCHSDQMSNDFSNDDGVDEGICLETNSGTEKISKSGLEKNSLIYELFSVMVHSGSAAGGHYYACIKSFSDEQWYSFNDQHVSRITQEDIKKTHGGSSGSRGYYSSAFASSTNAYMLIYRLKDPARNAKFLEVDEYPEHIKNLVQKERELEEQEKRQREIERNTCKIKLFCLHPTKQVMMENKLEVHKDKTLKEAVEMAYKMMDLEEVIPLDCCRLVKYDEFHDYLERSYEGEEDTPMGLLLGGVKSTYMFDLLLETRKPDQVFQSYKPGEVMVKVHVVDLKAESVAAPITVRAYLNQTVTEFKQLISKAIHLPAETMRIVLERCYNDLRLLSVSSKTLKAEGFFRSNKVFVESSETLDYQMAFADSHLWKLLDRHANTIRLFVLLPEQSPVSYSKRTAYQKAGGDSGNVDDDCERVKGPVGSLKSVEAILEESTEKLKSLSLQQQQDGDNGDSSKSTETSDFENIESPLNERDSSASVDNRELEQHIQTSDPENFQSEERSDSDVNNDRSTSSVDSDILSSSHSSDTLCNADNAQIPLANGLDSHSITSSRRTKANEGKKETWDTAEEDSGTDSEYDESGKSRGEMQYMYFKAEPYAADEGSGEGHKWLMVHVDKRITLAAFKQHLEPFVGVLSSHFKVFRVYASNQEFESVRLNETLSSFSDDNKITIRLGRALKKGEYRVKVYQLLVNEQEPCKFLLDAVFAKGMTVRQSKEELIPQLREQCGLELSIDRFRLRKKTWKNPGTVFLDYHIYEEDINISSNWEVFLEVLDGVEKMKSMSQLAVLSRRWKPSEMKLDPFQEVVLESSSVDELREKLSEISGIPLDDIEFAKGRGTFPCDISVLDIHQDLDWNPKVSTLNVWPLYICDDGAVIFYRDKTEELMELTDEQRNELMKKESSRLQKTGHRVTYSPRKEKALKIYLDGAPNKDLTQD
Method in brief: as §1

USP48 = molecular target: T3, USP48 (UniProt Q86UV5)
T3 sequence (whole entry): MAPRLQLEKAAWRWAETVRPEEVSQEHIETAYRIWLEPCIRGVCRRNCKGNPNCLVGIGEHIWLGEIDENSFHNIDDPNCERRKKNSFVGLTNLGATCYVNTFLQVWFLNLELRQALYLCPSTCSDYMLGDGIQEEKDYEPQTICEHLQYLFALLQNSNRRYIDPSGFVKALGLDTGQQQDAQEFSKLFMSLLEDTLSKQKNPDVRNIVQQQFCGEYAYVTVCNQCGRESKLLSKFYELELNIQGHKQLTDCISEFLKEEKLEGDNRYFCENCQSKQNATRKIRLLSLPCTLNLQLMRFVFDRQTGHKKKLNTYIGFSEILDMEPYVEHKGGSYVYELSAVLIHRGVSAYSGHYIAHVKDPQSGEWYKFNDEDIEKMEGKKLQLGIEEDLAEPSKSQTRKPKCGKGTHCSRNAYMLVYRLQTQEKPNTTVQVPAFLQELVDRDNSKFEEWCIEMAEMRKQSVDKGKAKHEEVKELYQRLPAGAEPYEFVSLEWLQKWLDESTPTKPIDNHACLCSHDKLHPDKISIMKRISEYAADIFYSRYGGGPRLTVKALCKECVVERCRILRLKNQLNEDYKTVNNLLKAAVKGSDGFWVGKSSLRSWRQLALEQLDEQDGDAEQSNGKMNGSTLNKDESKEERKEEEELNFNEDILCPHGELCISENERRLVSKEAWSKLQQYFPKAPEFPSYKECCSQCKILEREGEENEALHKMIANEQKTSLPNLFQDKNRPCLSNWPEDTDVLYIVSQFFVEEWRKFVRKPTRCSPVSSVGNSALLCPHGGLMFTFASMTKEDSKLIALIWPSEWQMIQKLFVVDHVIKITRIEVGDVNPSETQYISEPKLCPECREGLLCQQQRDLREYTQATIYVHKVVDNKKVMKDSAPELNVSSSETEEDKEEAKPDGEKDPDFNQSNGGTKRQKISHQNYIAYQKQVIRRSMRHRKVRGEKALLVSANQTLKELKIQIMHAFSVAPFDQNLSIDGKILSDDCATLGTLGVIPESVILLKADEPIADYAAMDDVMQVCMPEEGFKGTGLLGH
Method in brief: as §1

USP5 = molecular target: T4, USP5 (UniProt P45974)
T4 sequence (whole entry): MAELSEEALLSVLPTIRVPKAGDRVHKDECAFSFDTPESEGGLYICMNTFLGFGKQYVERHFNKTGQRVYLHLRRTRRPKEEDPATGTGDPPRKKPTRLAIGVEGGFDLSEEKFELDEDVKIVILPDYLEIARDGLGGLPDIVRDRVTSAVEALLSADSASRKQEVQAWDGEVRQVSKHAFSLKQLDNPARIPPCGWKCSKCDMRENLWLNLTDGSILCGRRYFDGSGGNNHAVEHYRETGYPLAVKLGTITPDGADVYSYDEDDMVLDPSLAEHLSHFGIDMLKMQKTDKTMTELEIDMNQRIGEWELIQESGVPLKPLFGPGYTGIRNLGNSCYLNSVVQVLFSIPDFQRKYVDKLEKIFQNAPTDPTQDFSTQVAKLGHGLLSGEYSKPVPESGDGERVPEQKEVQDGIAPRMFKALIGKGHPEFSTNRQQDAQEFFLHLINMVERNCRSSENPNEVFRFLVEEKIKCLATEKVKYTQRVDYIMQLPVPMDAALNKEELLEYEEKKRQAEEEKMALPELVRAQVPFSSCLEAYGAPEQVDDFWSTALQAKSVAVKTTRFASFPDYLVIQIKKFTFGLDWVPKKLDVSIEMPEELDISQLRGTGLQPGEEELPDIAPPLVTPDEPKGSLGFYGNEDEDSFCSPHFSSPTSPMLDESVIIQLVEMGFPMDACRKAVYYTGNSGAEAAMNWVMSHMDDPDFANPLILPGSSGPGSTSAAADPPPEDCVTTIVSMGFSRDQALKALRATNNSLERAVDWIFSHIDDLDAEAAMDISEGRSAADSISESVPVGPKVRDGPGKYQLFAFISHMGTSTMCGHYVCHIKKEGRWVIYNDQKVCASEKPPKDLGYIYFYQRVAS
Method in brief: as §1

USP54 = USP54 (UniProt Q70EL1)
USP54, sequence (Q70EL1 whole entry): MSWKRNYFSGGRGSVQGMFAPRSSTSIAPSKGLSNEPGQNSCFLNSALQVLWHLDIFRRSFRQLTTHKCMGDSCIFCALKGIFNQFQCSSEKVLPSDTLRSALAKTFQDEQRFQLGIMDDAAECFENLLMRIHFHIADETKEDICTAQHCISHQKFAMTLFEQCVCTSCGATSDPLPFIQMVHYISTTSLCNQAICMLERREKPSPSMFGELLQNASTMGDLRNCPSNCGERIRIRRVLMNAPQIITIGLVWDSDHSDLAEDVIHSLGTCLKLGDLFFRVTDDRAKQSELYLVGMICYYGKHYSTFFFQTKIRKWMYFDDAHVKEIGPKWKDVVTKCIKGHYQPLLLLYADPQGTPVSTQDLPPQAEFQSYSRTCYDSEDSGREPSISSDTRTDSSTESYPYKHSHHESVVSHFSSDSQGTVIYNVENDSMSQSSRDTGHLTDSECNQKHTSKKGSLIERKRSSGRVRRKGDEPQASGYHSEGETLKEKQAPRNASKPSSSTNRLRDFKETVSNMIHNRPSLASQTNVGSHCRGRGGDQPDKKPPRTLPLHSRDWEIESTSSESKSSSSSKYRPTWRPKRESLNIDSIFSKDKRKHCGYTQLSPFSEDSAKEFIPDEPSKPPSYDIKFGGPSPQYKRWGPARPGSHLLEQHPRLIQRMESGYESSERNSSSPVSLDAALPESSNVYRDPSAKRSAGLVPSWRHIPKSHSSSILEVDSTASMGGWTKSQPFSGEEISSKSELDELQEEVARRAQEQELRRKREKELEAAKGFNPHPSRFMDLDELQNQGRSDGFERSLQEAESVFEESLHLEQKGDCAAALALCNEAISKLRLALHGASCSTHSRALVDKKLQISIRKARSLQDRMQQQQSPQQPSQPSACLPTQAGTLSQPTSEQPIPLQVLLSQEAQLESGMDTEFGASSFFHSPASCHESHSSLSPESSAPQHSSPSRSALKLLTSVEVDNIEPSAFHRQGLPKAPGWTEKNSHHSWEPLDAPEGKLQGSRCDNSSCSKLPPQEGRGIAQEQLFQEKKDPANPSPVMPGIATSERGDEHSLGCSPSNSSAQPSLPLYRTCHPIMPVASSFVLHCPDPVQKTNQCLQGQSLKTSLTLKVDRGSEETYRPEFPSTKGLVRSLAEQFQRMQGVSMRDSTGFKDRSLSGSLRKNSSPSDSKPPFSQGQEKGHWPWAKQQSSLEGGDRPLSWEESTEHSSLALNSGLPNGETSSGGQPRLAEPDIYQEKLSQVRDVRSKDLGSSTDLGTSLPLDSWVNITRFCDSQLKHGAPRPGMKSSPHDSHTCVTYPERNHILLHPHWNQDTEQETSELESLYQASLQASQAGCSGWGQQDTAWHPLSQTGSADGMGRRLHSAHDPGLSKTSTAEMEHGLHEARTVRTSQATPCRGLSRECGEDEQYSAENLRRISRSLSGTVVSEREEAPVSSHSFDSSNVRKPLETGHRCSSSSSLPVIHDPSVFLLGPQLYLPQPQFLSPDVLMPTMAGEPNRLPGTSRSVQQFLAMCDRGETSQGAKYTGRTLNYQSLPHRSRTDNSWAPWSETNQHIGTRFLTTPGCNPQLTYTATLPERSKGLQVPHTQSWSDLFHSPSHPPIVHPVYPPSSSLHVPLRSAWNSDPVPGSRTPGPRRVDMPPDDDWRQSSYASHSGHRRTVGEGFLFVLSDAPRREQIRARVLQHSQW
Method in brief: as §1

USP7 = USP7 (UniProt Q93009)
USP7, sequence (Q93009 whole entry, looked up): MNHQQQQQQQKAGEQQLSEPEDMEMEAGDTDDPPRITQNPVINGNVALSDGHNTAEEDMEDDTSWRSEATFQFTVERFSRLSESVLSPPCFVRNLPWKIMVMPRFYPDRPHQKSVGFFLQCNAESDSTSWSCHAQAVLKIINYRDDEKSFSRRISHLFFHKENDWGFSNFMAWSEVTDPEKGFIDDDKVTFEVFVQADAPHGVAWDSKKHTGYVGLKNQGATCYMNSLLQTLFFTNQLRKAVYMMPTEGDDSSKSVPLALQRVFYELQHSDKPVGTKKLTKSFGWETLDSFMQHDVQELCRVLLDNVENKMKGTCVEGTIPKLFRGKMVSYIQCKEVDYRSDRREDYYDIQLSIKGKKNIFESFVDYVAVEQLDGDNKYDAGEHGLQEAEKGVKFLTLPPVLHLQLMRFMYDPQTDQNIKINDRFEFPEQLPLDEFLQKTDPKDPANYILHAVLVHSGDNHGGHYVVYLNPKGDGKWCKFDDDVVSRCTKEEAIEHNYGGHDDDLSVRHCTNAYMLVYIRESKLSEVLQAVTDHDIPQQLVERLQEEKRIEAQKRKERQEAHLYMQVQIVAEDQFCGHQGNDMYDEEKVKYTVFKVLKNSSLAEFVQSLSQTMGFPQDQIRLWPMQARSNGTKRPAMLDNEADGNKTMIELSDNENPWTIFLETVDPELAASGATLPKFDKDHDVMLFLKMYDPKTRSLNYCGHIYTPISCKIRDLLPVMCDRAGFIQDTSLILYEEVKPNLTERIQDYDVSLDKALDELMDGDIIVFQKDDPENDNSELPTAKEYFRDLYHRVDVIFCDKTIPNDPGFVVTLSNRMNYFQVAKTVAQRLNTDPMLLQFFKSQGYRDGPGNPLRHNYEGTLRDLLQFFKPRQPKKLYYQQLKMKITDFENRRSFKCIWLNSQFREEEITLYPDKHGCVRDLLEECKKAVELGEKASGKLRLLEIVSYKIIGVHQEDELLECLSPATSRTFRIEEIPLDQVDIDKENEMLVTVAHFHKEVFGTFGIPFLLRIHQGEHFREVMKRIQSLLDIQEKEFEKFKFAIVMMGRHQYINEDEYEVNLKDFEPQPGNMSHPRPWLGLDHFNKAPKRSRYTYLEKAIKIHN
Method in brief: as §1

USP8 = molecular target: T5, USP8 (UniProt P40818)
T5 sequence (whole entry): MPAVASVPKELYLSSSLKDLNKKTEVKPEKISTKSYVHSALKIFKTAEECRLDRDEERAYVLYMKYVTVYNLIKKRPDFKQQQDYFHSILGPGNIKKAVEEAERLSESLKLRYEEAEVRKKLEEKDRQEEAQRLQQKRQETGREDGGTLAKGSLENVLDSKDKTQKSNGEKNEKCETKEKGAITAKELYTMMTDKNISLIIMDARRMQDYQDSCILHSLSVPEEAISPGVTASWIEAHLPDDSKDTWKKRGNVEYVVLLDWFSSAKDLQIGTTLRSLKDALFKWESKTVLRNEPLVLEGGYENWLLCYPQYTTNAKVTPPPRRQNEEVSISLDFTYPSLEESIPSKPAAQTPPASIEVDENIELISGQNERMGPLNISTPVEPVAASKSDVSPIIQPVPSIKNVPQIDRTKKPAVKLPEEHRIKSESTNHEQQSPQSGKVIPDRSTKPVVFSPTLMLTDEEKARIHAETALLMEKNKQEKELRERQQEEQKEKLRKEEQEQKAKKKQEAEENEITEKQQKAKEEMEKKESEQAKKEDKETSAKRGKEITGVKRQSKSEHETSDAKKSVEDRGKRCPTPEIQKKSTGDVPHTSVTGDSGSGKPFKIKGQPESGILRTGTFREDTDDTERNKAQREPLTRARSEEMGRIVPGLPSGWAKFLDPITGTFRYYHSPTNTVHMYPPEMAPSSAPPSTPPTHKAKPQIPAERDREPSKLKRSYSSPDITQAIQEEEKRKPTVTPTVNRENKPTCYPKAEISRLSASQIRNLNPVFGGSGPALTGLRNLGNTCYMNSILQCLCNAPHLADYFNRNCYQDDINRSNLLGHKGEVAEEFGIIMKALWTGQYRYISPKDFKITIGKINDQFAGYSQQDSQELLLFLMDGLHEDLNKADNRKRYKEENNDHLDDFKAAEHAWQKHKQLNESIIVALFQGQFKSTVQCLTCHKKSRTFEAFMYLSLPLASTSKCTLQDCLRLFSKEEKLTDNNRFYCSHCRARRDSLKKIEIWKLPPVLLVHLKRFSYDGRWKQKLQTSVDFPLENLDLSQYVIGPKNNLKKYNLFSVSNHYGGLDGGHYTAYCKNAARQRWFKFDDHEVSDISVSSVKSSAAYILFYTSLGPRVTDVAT
Method in brief: as §1

USP9X = USP9X (UniProt Q93008)
Method in brief: as §1

UniProt O00487 = molecular target: UniProt O00487
UniProt O00487, sequence (O00487 whole entry): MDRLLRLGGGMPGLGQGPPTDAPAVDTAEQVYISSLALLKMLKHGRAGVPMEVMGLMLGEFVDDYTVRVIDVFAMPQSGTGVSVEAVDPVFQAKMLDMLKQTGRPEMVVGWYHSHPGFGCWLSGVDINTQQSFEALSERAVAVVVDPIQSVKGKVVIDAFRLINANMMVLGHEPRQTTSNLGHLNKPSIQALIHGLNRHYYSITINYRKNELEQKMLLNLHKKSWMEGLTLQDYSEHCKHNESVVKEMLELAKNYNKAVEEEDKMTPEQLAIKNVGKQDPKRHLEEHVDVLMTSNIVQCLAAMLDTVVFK
Method in brief: as §1

Measured: log2 ratio of Biotin-Ahx-Ub-VS probe labelling

C[C@H]1CN(C(=O)CCl)CCN1C(=O)c1cnn(C)c1.Cl
inactive: USP42 0.109 | USP46 -0.0724 | USP47 -0.522 | USP48 -0.436 | USP5 0.184 | USP54 -0.0291 | USP7 -0.353 | USP8 -0.184 | USP9X -0.221 | UniProt O00487 -0.129
